The values that follow come from PubChem BioAssay (EPA / NIEHS).

As usually defined, the AC50 is the concentration at which the activity in the assay is half-maximal.

Read-out in assay [1]: Human Leukocyte Antigen - DR isotype (HLADR), HLA-DRA (gene 3122)
Put plainly: BSK_BE3C_HLADR: BioMAP Diversity Plus: BE3C Assay for Human Leukocyte Antigen - DR isotype (HLADR) Biomarker Activity (AID 2283032). The settings on record: primary human bronchial epithelial cells; actives raise or lower the signal. In short, it runs like this:
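Signal came from an ELISA for HLA-DR in human bronchial epithelial primary cells harvested 24 h after treatment; gain- and loss-of-signal fitting used DMSO controls as reference.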

Read-out in assay [2]: Vascular cell adhesion molecule 1 (VCAM1), VCAM1 (gene 7412)
Put plainly: BSK_4H_VCAM1: BioMAP Diversity Plus: 4H Assay for Vascular cell adhesion molecule 1 (VCAM1) Biomarker Activity (AID 2283033).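 As to outcome: cell-surface VCAM-1 protein measured by ELISA.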 The settings on record: primary human endothelial cells (HUVEC); actives raise or lower the signal. Summed up: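 Endpoint derived from bidirectional fitting against DMSO controls of VCAM-1 ELISA signal in umbilical vein endothelial cells sampled at 24 h following treatment.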

Read-out in assay [3]: Interferon-gamma inducible Protein 10 (IP10), CXCL10 (gene 3627)
Briefly: BSK_BE3C_IP10: BioMAP Diversity Plus: BE3C Assay for Interferon-gamma inducible Protein 10 (IP10) Biomarker Activity (AID 2283034). The settings on record: primary human bronchial epithelial cells; actives raise or lower the signal. In short, it runs like this: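 Using primary human bronchial epithelial cultures, the assay captures IP-10 by ELISA one day (24 h) after exposure. Parallel SRB staining of total protein flags overt cytotoxicity. Fits run bidirectionally relative to DMSO.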

Read-out in assay [4]: Monokine induced gamma interferon (MIG), CXCL9 (gene 4283)
Briefly: BSK_BE3C_MIG: BioMAP Diversity Plus: BE3C Assay for Monokine induced gamma interferon (MIG) Biomarker Activity (AID 2283035).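 Also: MIG protein measured by ELISA in BE3C cultures after 24 h of dosing.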 The settings on record: primary human bronchial epithelial cells; actives raise or lower the signal. Summed up: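 MIG level was determined by ELISA after 24 h chemical treatment of primary human bronchial epithelial cells. Values were fitted bidirectionally with DMSO as the negative control and activity baseline.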

Read-out in assay [5]: Transforming growth factor beta 1 (TGFb1), TGFB1 (gene 7040)
Put plainly: BSK_BE3C_TGFb1: BioMAP Diversity Plus: BE3C Assay for Transforming growth factor beta 1 (TGFb1) Biomarker Activity (AID 2283036;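 also: TGF-b1 protein level measured by ELISA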). The settings on record: primary human bronchial epithelial cells; actives raise or lower the signal. Summed up: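 In this human primary bronchial epithelial system, an ELISA quantified TGF-b1 one day after dosing. Endpoint changes in either direction were fitted relative to DMSO.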

Read-out in assay [6]: urokinase plasminogen activator (uPA), PLAU (gene 5328)
Briefly: BSK_BE3C_uPA: BioMAP Diversity Plus: BE3C Assay for urokinase plasminogen activator (uPA) Biomarker Activity (AID 2283038).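 Also: uPA protein level quantified by ELISA in cell cultures; uPA read one day after compound addition.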 The settings on record: primary human bronchial epithelial cells; actives raise or lower the signal. In short, it runs like this:
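Measured by ELISA: uPA from human primary bronchial epithelial cells 24 h after chemical treatment. Values derive from bidirectional curve fitting with DMSO serving as negative control. Total protein by SRB staining in parallel wells flagged overt cytotoxicity.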

Read-out in assay [7]: Urokinase-type plasminogen activator receptor (uPAR), PLAUR (gene 5329)
Put plainly: BSK_BE3C_uPAR: BioMAP Diversity Plus: BE3C Assay for Urokinase-type plasminogen activator receptor (uPAR) Biomarker Activity (AID 2283039).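 Also: uPAR protein level measured by ELISA on the cells; cells exposed to compound for one day before measurement.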 The settings on record: primary human bronchial epithelial cells; actives raise or lower the signal. In short, it runs like this: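 A uPAR ELISA serves as the readout, taken 24 h after treating primary human bronchial epithelial cells. Responses in either direction are fitted against DMSO, which defines baseline activity.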

Read-out in assay [8]: Interleukin-6 (IL6), IL6 (gene 3569)
Briefly: BSK_CASM3C_IL6: BioMAP Diversity Plus: CASM3C Assay for Interleukin-6 (IL6) Biomarker Activity for (AID 2283040). The settings on record: primary human coronary artery smooth muscle cells; actives raise or lower the signal.

Read-out in assay [9]: Tissue plasminogen activator (tPA), PLAT (gene 5327)
Briefly: BSK_BE3C_tPA: BioMAP Diversity Plus: BE3C Assay for Tissue plasminogen activator (tPA) Biomarker Activity (AID 2283041).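 Also: tPA level quantified by ELISA one day after compound addition.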 The settings on record: primary human bronchial epithelial cells; actives raise or lower the signal. Summed up: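 Bidirectional curve fitting relative to DMSO defined activity, with tPA detected by ELISA in chemically treated human bronchial epithelial primary cells at 24 hours.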

Read-out in assay [10]: Interleukin-8 (IL8), CXCL8 (gene 3576)
Put plainly: BSK_CASM3C_IL8: BioMAP Diversity Plus: CASM3C Assay for Interleukin-8 (IL8) Biomarker Activity (AID 2283042).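 Also: IL-8 protein level quantified by ELISA.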 The settings on record: primary human coronary artery smooth muscle cells; actives raise or lower the signal.

Read-out in assay [11]: Human Leukocyte Antigen - DR isotype (HLADR), HLA-DRA (gene 3122)
Briefly: BSK_CASM3C_HLADR: BioMAP Diversity Plus: CASM3C Assay for Human Leukocyte Antigen - DR isotype (HLADR) Biomarker Activity (AID 2283043).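 Also: cell-surface HLA-DR protein level quantified by ELISA.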 The settings on record: primary human coronary artery smooth muscle cells; actives raise or lower the signal.

Read-out in assay [12]: Macrophage colony-stimulating factor (MCSF), CSF1 (gene 1435)
Briefly: BSK_CASM3C_MCSF: BioMAP Diversity Plus: CASM3C Assay for Macrophage colony-stimulating factor (MCSF) Biomarker Activity (AID 2283044).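 Also: M-CSF protein amount quantified by ELISA after 24 h exposure.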 The settings on record: primary human coronary artery smooth muscle cells; actives raise or lower the signal.

Read-out in assay [13]: Low-density lipoprotein receptor (LDLR), LDLR (gene 3949)
Briefly: BSK_CASM3C_LDLR: BioMAP Diversity Plus: CASM3C Assay for Low-density lipoprotein receptor (LDLR) Biomarker Activity (AID 2283045).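 Also: LDLR protein level on the cell surface quantified by ELISA.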 The settings on record: primary human coronary artery smooth muscle cells; actives raise or lower the signal.

Read-out in assay [14]: Monocyte Chemoattractant Protein-1 (MCP1), CCL2 (gene 6347)
Put plainly: BSK_CASM3C_MCP1: BioMAP Diversity Plus: CASM3C Assay for Monocyte Chemoattractant Protein-1 (MCP1) Biomarker Activity (AID 2283046).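 Also: MCP-1 level quantified by ELISA 24 h after dosing.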 The settings on record: primary human coronary artery smooth muscle cells; actives raise or lower the signal.

Assay [15] can be described thus: BSK_CASM3C_Proliferation: Cell Proliferation Assessment in the BioMAP Diversity Plus: CASM3C Assay (AID 2283047).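 Also: sulforhodamine B total protein stain as relative cell number at 560 nm; sub-confluent cells exposed 48 h before staining; fitted both ways against DMSO so gain or loss of cell number.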 The settings on record: primary human coronary artery smooth muscle cells.
Read-out in assay [16]: Monokine induced gamma interferon (MIG), CXCL9 (gene 4283)
Put plainly: BSK_CASM3C_MIG: BioMAP Diversity Plus: CASM3C Assay for Monokine induced gamma interferon (MIG) Biomarker Activity (AID 2283048).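 Also: MIG protein level measured by ELISA.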 The settings on record: primary human coronary artery smooth muscle cells; actives raise or lower the signal.

Read-out in assay [17]: serum amyloid A (SAA), SAA1 (gene 6288)
Put plainly: BSK_CASM3C_SAA: BioMAP Diversity Plus: CASM3C Assay for serum amyloid A (SAA) Biomarker Activity (AID 2283049).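 Also: SAA protein level quantified by ELISA.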 The settings on record: primary human coronary artery smooth muscle cells; actives raise or lower the signal.

Assay [18] can be described thus: BSK_CASM3C_SRB: Viability Assessment in the BioMAP Diversity Plus: CASM3C Assay (AID 2283050).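 Also: cells exposed to compound for 24 h.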 The settings on record: primary human coronary artery smooth muscle cells.
Read-out in assay [19]: Thrombomodulin, THBD (gene 7056)
Put plainly: BSK_CASM3C_Thrombomodulin: BioMAP Diversity Plus: CASM3C Assay for Thrombomodulin Biomarker Activity (AID 2283051).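 Also: thrombomodulin protein level measured by ELISA 24 h after dosing.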 The settings on record: primary human coronary artery smooth muscle cells; actives raise or lower the signal.

Read-out in assay [20]: Plasminogen activator inhibitor-1 (PAI1), SERPINE1 (gene 5054)
Put plainly: BSK_BE3C_PAI1: BioMAP Diversity Plus: BE3C Assay for Plasminogen activator inhibitor-1 (PAI1) Biomarker Activity (AID 2283037). The settings on record: primary human bronchial epithelial cells; actives raise or lower the signal. Summed up: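 PAI-1 biomarker levels in treated human bronchial epithelial cells are determined by ELISA at 24 h. Both increases and decreases relative to DMSO are fitted.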

SMILES strings stand for the structures. Calls of active or inactive are those of the source. The calls were made as follows: active = hit-call score of the fitted dose curve at least 0.9, where 1 is the maximum; inactive = score below 0.9.

Regarding `CN(C)C(=O)Nc1ccc(Cl)cc1`, the outcome in assay [1], in [2], in [3], in assay [4], in [5] and in [6] was inactive. Moreover, the result in assay [7], in assay [8], in [9], in assay [10], in assay [11] and in assay [12] was inactive. Further, the result in assay [13], in assay [14], in assay [15], in [16], in assay [17] and in [18] was inactive. For the same compound, the result in assay [19] was inactive.
As for `Nc1ccc(Cl)cc1N`, the result in [1], in assay [3], in assay [4], in [5], in [6] and in [7] was inactive. The result in assay [8], in assay [9], in assay [10], in [11], in [12] and in assay [13] was inactive. For the same compound, the outcome in [14], in [16], in assay [17] and in assay [18] was inactive. Also, the AC50 is 2.74 µM (active) in assay [2], 6.89 µM (active) in assay [15] and 5.73 µM (active) in assay [19].
Regarding `O=C(Nc1ccccc1)c1ccccc1I`, the outcome in assay [1], in assay [2], in assay [3], in assay [4], in [5] and in [6] was inactive. Besides, the result in assay [7], in assay [8], in [9], in assay [10], in assay [11] and in [12] was inactive. Further, the outcome in assay [13], in assay [14], in assay [15], in [16], in assay [17] and in assay [18] was inactive. The result in assay [19] was inactive.
In the case of `Cc1ccc(N)cc1`, the outcome in assay [1], in assay [3], in assay [4], in assay [5], in [20] and in assay [6] was inactive. Also, the outcome in assay [7], in assay [8], in assay [9], in assay [10], in [11] and in assay [12] was inactive. Further, the result in assay [13], in [14], in assay [15], in assay [16], in [17] and in [18] was inactive. The outcome in assay [19] was inactive.
As for `Clc1ccc(C(c2ccc(Cl)cc2)C(Cl)(Cl)Cl)cc1`, the result in [1], in assay [3], in assay [4], in assay [5], in assay [20] and in [6] was inactive. The outcome in [7], in assay [8], in [9], in assay [10] and in assay [16] was inactive. The AC50 in assay [11] was 31.4 µM (active); in assay [12] it was 14.7 µM (active); in assay [13], 32.1 µM (active); in [14], 36.9 µM (active); in [15], 29.1 µM (active); in assay [17], 33.3 µM (active). The concentration at half-maximal activity (AC50) in [18] is 27.7 µM (active); in [19], 6.95 µM (active).
With `OCCCl`, the outcome in assay [1], in assay [3], in [4], in [5], in assay [20] and in assay [6] was inactive. Also, the outcome in assay [7], in assay [8], in assay [9], in assay [10], in assay [11] and in assay [12] was inactive. The outcome in assay [13], in [14], in assay [15], in [16], in assay [17] and in assay [18] was inactive. Moreover, in [19], the result was inactive.
In the case of `[As]#[In]`, the result in [1], in assay [2], in [3], in assay [4], in [5] and in assay [6] was inactive. Moreover, the outcome in assay [7], in assay [8], in assay [9], in assay [10], in assay [11] and in assay [12] was inactive. Moreover, the outcome in [13], in [14], in assay [15], in assay [16], in assay [17] and in [18] was inactive. In addition, the outcome in assay [19] was inactive.
